Records with an inconclusive call do not appear. This is one part of the list. Activity calls are given as the source filed them. Unless noted, the call rests on the fitted dose curve; in most records, active means well fitted curve in the direction sought with a large enough effect; inconclusive means small, poorly fitted or top-dose-only effect, or another doubt; inactive means no such curve, though single readings can be large; an effect the other way counts as inactive or inconclusive.
Experiments:
[1] = target: Rap guanine nucleotide exchange factor 3 (Homo sapiens) (UniProt O95398); experiment: Confirmatory qHTS for antagonist of cAMP-regulated guanine nucleotide exchange factor 3 (EPAC1) (AID 1645880); details: EPAC1 Rap1B-BODIPY-GDP exchange, fluorescence; activity, negative = inhibition: at 115 µM (top of the series); further: nearly all actives have a fitted effect of over 55% in size; further: potency means the concentration at half of the fitted maximal effect;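 on activity, negative = inhibition: plate controls were DMSO only for no effect and full effect of the ATA control for full effect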
Rap guanine nucleotide exchange factor 3 (Homo sapiens), sequence (O95398 whole entry, looked up): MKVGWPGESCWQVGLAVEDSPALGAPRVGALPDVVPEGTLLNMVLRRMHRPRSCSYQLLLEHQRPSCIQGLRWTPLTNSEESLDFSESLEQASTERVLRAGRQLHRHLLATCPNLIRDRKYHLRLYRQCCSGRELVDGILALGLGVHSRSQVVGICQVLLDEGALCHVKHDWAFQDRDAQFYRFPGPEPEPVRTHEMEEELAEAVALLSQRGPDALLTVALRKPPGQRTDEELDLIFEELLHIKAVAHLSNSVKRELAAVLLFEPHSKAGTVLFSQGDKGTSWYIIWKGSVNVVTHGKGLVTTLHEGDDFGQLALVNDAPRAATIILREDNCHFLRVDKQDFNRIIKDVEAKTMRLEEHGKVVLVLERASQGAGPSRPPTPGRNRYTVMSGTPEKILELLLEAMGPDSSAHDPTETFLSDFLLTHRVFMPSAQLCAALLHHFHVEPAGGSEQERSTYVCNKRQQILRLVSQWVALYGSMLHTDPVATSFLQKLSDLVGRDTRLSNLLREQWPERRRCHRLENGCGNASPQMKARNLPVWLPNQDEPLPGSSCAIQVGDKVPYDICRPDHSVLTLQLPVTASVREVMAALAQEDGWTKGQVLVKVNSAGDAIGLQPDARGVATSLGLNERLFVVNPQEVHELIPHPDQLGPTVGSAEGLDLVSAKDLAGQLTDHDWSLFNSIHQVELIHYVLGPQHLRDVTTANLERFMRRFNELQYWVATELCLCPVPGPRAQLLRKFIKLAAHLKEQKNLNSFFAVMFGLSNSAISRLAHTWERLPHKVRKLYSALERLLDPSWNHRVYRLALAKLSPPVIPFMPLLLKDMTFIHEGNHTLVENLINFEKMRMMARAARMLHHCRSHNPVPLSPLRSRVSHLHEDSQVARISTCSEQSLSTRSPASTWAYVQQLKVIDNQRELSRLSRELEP
Summary of the method: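 Nucleotide exchange uses 100 nM EPAC1, 250 nM RAP1B-BODIPY-GDP and 50 uM GDP, with compounds in a concentration-titration series. After 5 min at room temperature, fluorescence (480 nm ex/540 nm em) is read every 5 min for 30 min. Data are normalized to control ATA and DMSO.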

[2] = target: Rap guanine nucleotide exchange factor 3 (Homo sapiens) (UniProt O95398); experiment: Confirmatory qHTS for agonist of cAMP-regulated guanine nucleotide exchange factor 3 (EPAC1) (AID 1645881); further: nearly all actives have a fitted effect of over 75% in size; further: potency means the concentration at half of the fitted maximal effect;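 on activation: EPAC1 catalysed release of BODIPY-GDP from Rap1B seen as fluorescence loss; 100% = effect of cAMP agonist control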
[3] = target: Rap guanine nucleotide exchange factor 4 (Homo sapiens) (UniProt Q8WZA2); experiment: Confirmatory qHTS for agonist of cAMP-regulated guanine nucleotide exchange factor 4 (EPAC2) (AID 1645884);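 further: nucleotide exchange releases bodipy-GDP from Rap1 and this lowers its fluorescence; nearly all actives have a fitted effect of over 65% in size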; further: potency means the concentration at half of the fitted maximal effect; on activation: on the % scale 0 is the no-effect control and ±100 the full control effect
Rap guanine nucleotide exchange factor 4 (Homo sapiens), sequence (Q8WZA2 whole entry, looked up): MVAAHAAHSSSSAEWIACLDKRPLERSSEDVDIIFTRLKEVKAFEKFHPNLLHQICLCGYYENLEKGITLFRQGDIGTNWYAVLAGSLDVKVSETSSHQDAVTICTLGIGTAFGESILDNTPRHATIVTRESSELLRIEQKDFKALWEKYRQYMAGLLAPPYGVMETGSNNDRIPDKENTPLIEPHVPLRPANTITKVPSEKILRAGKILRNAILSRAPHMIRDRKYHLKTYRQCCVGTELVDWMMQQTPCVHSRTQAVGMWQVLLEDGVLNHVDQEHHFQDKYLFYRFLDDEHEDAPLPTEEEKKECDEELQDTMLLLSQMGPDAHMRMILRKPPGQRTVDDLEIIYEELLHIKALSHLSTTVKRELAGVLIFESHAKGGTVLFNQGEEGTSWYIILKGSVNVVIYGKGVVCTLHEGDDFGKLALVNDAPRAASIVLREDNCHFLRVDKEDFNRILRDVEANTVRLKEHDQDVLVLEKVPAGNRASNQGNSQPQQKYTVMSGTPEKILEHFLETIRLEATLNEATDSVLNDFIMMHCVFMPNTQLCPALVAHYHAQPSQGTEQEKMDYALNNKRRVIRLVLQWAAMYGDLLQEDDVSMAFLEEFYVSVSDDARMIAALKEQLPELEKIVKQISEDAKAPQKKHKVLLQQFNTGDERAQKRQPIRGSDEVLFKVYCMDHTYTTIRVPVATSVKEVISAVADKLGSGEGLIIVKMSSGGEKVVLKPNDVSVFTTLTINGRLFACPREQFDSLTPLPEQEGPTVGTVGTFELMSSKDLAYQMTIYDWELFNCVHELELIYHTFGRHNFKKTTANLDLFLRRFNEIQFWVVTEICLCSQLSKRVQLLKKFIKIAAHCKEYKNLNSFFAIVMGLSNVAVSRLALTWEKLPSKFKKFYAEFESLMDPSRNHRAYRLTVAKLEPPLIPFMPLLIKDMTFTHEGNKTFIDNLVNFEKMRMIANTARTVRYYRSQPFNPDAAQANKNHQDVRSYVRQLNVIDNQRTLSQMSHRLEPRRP

[4] = target: Rap guanine nucleotide exchange factor 4 (Homo sapiens) (UniProt Q8WZA2); experiment: Confirmatory qHTS for antagonist of cAMP-regulated guanine nucleotide exchange factor 4 (EPAC2) (AID 1645885); further: nearly all actives have a fitted effect of over 25% in size; further: potency means the concentration at half of the fitted maximal effect
[5] = target: Rap guanine nucleotide exchange factor 3 (Homo sapiens) (UniProt O95398); experiment: Counterscreen qHTS for antagonist of cAMP-regulated guanine nucleotide exchange factor 3 (EPAC1) (AID 1645888);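 further: fluorescence loss as bound BODIPY-GDP is released from Rap1B; % of control where 0% means no effect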
Summary of the method: (§1)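 Rap1B–BODIPY-GDP (250 nM) with 50 uM GDP; compounds pin-transferred to 9.74 nM–152 uM final (activator) or from 7.32 nM upwards (inhibitor). Fluorescence Ex/Em 480/540 nm read at 5 and 30 min, then after adding cAMP or buffer, at room temperature.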

[6] = target: Rap guanine nucleotide exchange factor 3 (Homo sapiens) (UniProt O95398); experiment: Counterscreen qHTS for agonist of cAMP-regulated guanine nucleotide exchange factor 3 (EPAC1) (AID 1645889); further: nearly all actives have a fitted effect of over 40% in size; further: potency means the concentration at half of the fitted maximal effect; on activation: % of control where 0% means no effect
Summary of the method: as §1

[7] = AP1 Signaling Pathway (AID 357; active means well fitted curve in either direction with a large enough effect, not every such curve was filed as active;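 further: ME-180 reporter cells stimulated with EGF at its EC50 level; on the % scale 0 is the no-effect control and ±100 the full control effect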); details: ME-180 AP-1-bla reporter, EGF-induced, beta-lactamase ratio, 5 h; at 7.69 µM (top of the series) unless noted
Summary of the method: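 In this screen, ME-180 cells in Opti-MEM with 0.5% dialyzed FBS received EC50 EGF and compound titrations for 5 h. AP-1 reporter beta-lactamase was detected via CCF4 ratio, giving AC50 for positive and negative modulators.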

[8] = NFAT Signaling Pathway (AID 444; active means well fitted curve in either direction with a large enough effect, not every such curve was filed as active;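 further: carbachol stimulus at about its EC50 of 1 µM final; on the % scale 0 is the no-effect control and ±100 the full control effect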); details: Jurkat NFAT-bla M1, carbachol, beta-lactamase ratio, 5 h; at 7.69 µM (top of the series) unless noted
Summary of the method: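 Jurkat cells with NFAT-driven β-lactamase reporter and co-expressed M1 receptor, stimulated with carbachol (final 1 uM, ~EC50), compound titration, 5 h at 37 °C. CCF4 loaded 1 h at RT; 460/530 nm ratio gave %activity and AC50.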

[9] = Stat Signaling Pathway (AID 446; active means well fitted curve in either direction with a large enough effect, not every such curve was filed as active;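 further: ME-180 cervical cancer cells given 40 pM IL-6 alongside compound; SIE-controlled beta-lactamase reporter measured as 460/530 nm FRET emission ratio; on the % scale 0 is the no-effect control and ±100 the full control effect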)
Summary of the method: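 Screening format detects activators and inhibitors alike: ME-180 SIE-bla cells stimulated at 40 pM IL-6 for 5 hrs with compound, then dual-emission beta-lactamase read at 405 nm excitation.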

[10] = target: Glucocorticoid receptor (Homo sapiens) (UniProt P04150); experiment: GR-GFP Redistribution (AID 450;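 active means compounds whose dose series gives a full or clear partial fitted curve of increased nuclear translocation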; further: potency means the concentration at half of the fitted maximal effect); details: U2OS GR-GFP nuclear translocation, laser cytometry, 2 h
Glucocorticoid receptor (Homo sapiens), sequence (P04150 whole entry, looked up): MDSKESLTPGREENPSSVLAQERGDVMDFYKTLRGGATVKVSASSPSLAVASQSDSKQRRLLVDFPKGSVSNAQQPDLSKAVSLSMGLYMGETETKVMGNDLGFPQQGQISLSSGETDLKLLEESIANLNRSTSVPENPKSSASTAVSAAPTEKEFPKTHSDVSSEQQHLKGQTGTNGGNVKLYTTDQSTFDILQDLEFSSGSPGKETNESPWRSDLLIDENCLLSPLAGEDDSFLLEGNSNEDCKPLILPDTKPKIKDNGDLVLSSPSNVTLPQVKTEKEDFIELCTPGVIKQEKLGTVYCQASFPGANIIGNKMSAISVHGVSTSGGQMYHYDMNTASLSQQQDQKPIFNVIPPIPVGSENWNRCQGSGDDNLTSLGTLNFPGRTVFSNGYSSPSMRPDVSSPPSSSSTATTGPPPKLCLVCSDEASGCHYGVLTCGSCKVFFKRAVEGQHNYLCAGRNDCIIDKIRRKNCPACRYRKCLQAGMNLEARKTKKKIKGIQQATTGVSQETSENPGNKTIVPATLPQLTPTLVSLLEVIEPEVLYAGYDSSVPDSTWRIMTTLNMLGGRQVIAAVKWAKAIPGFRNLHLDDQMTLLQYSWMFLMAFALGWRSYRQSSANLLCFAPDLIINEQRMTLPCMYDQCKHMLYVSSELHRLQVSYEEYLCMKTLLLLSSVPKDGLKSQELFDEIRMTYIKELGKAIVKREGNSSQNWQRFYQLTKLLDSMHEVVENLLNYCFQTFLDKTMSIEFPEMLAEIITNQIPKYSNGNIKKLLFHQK

[11] = target: Tumor susceptibility gene 101 protein (Homo sapiens) (UniProt Q99816); experiment: qHTS Assay for Iinhibitors of HIV-1 Budding by Blocking the Interaction of PTAP/TSG101: Hit Validation (AID 651600); further: nearly all actives have a fitted effect of over 70% in size; further: potency means the concentration at half of the fitted maximal effect
Tumor susceptibility gene 101 protein (Homo sapiens), sequence (Q99816 whole entry, looked up, the tested form may be a part): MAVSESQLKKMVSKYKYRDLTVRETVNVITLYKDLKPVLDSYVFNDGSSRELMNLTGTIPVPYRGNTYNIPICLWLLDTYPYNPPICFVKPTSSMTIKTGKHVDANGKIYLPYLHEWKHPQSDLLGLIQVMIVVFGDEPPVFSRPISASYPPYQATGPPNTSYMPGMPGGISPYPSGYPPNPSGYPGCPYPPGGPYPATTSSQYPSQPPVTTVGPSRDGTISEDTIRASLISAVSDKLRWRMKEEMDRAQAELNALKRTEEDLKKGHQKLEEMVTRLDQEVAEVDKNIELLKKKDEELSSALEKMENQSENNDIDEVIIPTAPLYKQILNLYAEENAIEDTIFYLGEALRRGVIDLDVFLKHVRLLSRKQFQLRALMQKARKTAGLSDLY
Summary of the method: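 Displacement of a FITC-labeled PTAP-motif peptide (50 nM) from the Tsg101 binding domain (10 uM) was monitored by fluorescence polarization after a 20 min room-temperature incubation.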

[12] = target: Phosphoglycerate kinase, glycosomal (Trypanosoma brucei brucei) (UniProt P07378); experiment: qHTS for inhibitors of Phosphogylcerate Kinase: Hit Validation Screen (AID 686980); details: TbPGK coupled GAPDH assay, Kinase-Glo luminescence; further: potency means the concentration at half of the fitted maximal effect; nearly all actives have a fitted effect of over 65% in size
Phosphoglycerate kinase, glycosomal (Trypanosoma brucei brucei), sequence (P07378 whole entry, looked up): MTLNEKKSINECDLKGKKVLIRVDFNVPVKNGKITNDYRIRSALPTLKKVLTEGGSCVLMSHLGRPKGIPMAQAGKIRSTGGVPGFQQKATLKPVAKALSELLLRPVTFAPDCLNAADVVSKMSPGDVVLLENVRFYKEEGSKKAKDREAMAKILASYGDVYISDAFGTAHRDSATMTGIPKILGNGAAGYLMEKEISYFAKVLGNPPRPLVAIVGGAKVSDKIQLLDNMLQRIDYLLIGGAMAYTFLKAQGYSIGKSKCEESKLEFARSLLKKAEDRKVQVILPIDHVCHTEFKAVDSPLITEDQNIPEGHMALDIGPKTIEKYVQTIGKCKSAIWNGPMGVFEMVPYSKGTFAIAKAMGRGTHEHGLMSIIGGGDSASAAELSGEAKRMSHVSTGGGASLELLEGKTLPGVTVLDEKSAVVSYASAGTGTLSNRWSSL
Summary of the method: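 Luminescent ATP detection (Kinase-Glo Plus) follows a 60-minute room-temperature incubation, with wells lacking PGK as controls. Buffer: 100 mM TEA (pH 7.6), 5 mM MgCl2, 0.01% Tween-20. Coupling enzyme GAPDH (100 nM final) supplies unstable 1,3-BPG in-well.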

[13] = target: DNA polymerase iota (Homo sapiens) (UniProt Q9UNA4); experiment: qHTS for Inhibitors of Polymerase Iota: Confirmatory Assay for Cherry-picked Compounds (AID 720496); details: Pol iota primer extension, TAMRA/BHQ fluorescence; further: potency means the concentration at half of the fitted maximal effect
DNA polymerase iota (Homo sapiens), sequence (Q9UNA4 whole entry, looked up): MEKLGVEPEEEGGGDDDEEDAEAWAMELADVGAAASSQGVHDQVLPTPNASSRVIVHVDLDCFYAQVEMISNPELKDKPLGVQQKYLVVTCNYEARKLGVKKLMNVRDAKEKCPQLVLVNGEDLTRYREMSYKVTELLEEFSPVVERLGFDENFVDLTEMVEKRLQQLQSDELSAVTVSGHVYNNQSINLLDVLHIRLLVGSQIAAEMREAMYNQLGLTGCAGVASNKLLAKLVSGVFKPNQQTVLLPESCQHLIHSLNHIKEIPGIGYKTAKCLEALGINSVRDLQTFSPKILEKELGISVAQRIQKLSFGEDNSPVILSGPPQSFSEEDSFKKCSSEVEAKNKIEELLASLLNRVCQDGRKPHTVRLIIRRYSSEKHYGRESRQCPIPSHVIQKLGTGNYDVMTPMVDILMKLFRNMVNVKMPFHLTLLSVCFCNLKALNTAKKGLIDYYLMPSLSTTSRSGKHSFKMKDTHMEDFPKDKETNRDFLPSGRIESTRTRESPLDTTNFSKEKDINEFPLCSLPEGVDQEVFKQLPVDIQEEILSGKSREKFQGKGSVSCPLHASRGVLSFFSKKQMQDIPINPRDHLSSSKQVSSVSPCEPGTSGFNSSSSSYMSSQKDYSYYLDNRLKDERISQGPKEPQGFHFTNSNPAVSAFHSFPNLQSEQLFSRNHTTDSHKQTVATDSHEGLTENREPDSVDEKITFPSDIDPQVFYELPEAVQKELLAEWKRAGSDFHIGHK
Summary of the method: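 Buffer-only wells, without enzyme, serve as negative control. Test wells hold 10 nM Pol iota preincubated 15 min with compound before 50 nM final fluorogenic DNA substrate is added; signal is read at 0 and 10 min.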

[14] = target: Flap endonuclease 1 (Homo sapiens) (UniProt P39748); experiment: qHTS Assay for the Inhibitors of FEN1: Confirmatory Assay for Cherry-picked Compounds (AID 720498); details: FEN1 flap cleavage, TAMRA/BHQ2 fluorogenic DNA substrate; further: potency means the concentration at half of the fitted maximal effect; nearly all actives have a fitted effect of over 60% in size
Flap endonuclease 1 (Homo sapiens), sequence (P39748 whole entry, looked up): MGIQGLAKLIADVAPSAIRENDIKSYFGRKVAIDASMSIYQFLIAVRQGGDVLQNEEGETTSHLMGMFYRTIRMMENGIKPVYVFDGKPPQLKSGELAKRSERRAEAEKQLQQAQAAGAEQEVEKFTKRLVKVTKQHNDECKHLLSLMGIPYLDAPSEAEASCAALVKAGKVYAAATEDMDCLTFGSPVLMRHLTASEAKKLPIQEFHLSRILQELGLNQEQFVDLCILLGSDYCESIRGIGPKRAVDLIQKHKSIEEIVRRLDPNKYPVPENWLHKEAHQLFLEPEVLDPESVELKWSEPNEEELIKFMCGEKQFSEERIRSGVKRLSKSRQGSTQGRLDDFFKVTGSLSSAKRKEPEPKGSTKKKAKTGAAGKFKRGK
Summary of the method: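 FEN1 at 10 nM was preincubated with compound for 15 min at room temperature, then 50 nM (final) double-flap DNA substrate was added. TAMRA fluorescence released from the BHQ-2-quenched flap was read at 0 and 15 min (ex 525/em 598 nm).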

[15] = target: DNA polymerase kappa (Homo sapiens) (UniProt Q9UBT6); experiment: qHTS for Inhibitors of Polymerase Kappa: Confirmatory Assay for Cherry-picked Compounds (AID 720501); details: purified Pol-kappa, fluorescent strand-displacement substrate; further: potency means the concentration at half of the fitted maximal effect
Summary of the method: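 10 nM human Pol-kappa was preincubated with compound 15 min at room temperature, then 50 nM (final) primer/template substrate with TAMRA-labeled reporter strand and BHQ-2-labeled template added. Fluorescence (Ex 525, Em 598 nm) read at 0 and 10 min.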

O=C(CSc1nc2ccsc2c(=O)n1CC1CCC(C(=O)O)CC1)c1ccc(Cl)cc1 (configuration not stated)
inactive: Potency [2] | Potency [3] | Potency [4] | Potency [5] | Potency [6]
active: Potency [1] 47.8 µM

CC(=O)Nc1sc(/C(C#N)=C\c2cccc(Cl)c2)nc1-c1ccc(C)cc1
inactive: Potency [1] | Potency [2] | activation [3] -17.2% [at 17.1 µM, percent relative to cAMP agonist control] | Potency [4] | activity change, negative = inhibition [5] 148% [at 30.8 µM] | activation [6] 23.7% [at 30.8 µM]

COc1ccc(Cl)cc1NC(=O)CN1CCc2ccccc21
inactive: Potency [1] | Potency [2] | activation [3] 2.78% [at 17.1 µM, percent relative to cAMP agonist control] | Potency [4] | activity change, negative = inhibition [5] -6.37% [at 30.8 µM] | activation [6] 14.8% [at 30.8 µM]

COc1cccc2c1Oc1ncccc1N(C(=O)CCC(=O)NCc1cccc(C)c1)C2
inactive: Potency [1] | Potency [2] | Potency [3] | Potency [4] | Potency [5] | Potency [6]

O=C(O)CC1Sc2nc3ccccc3n2C1=O (configuration not stated)
inactive: activity change, negative = inhibition [7] 12.1% [at 17.2 µM] | activity change, negative = inhibition [8] 6.71% [at 17.2 µM] | outcome [9] | Potency [10] > 20.6 µM | Potency [1] | Potency [2] | activation [3] 10.5% [at 17.1 µM, percent relative to cAMP agonist control] | Potency [4] | activity change, negative = inhibition [5] -7.87% [at 30.8 µM] | activation [6] 12.5% [at 30.8 µM]

Cc1cc(NS(=O)(=O)c2ccc(NC(=O)COc3c(C)cc(Br)cc3C)cc2)no1
inactive: Potency [11] | Potency [1] | Potency [2] | Potency [3] | Potency [4] | Potency [5] | Potency [6]

CCOC(=O)c1cc2n(c1/N=C/N(C)C)-c1ccccc1C2=O
active: Potency [11] 5.8 µM
inactive: Potency [1] | Potency [2] | activation [3] 6.24% [at 17.1 µM, percent relative to cAMP agonist control] | Potency [4] | activity change, negative = inhibition [5] 1.53% [at 30.8 µM]

Cn1c(=O)c(N)c2c3c(c(Br)ccc31)C(=O)c1ccccc1-2
inactive: Potency [2] | Potency [3] | Potency [5] | Potency [6]
active: Potency [11] 1.63 µM | Potency [1] 26.9 µM | Potency [4] 26.9 µM

CCOc1ccc(NC(=O)c2ccc(NC(=O)COC(=O)c3ccc(NC(=O)CC#N)cc3)cc2)cc1
inactive: Potency [1] | Potency [2] | Potency [3] | Potency [4] | Potency [5]
active: Potency [12] 8.19 µM | Potency [13] 4.74 µM | Potency [14] 67.5 µM

CSC1=NSC2=NC(=O)/C(=C\c3coc4ccccc4c3=O)C(=N)N12
active: Potency [11] 5.17 µM | Potency [2] 89.1 µM | Potency [3] 100 µM | Potency [4] 16.9 µM | Potency [6] 44.7 µM
inactive: Potency [1] | Potency [5]

COc1ccc(CNC(=O)C(C#N)c2nc3ccccc3nc2N2CCCC2)cc1 (configuration not stated)
inactive: Potency [1] | Potency [2] | Potency [3] | Potency [4] | Potency [5] | Potency [6]
active: Potency [11] 9.19 µM

Cc1cc(C=C2C(=O)c3ccccc3C2=O)c(C)n1-c1ccc(Cl)cc1
inactive: Potency [11] | Potency [1] | Potency [2] | activation [3] 3.84% [at 17.1 µM, percent relative to cAMP agonist control] | Potency [4] | activity change, negative = inhibition [5] -26.7% [at 30.8 µM] | activation [6] 7.12% [at 30.8 µM]

Cc1cccc(N2C(=O)c3cccc4c(N(C)CCO)ccc(c34)C2=O)c1
inactive: Potency [1] | Potency [4] | Potency [5]
active: Potency [11] 3.66 µM | Potency [2] 89.1 µM | Potency [3] 100 µM | Potency [6] 39.8 µM

COc1ccc(N=Nc2nc3cc(Br)c(Br)cc3n2C)c(OC)c1
inactive: Potency [11] | Potency [1] | Potency [2] | activation [3] 3.19% [at 17.1 µM, percent relative to cAMP agonist control] | Potency [4] | activity change, negative = inhibition [5] 88.5% [at 30.8 µM]
active: Potency [6] 12.6 µM

COc1ccc(Br)cc1/C=N/Nc1ccc(S(=O)(=O)Nc2ccccc2C(=O)O)cc1[N+](=O)[O-]
inactive: Potency [2] | activation [3] 0.546% [at 17.1 µM, percent relative to cAMP agonist control] | Potency [4] | activity change, negative = inhibition [5] -3.11% [at 30.8 µM] | activation [6] 19% [at 30.8 µM]
active: Potency [13] 37.7 µM | Potency [15] 42.3 µM | Potency [1] 25.1 µM

N#CC(C(=O)NCc1ccccc1)c1nc2ccccc2nc1N1CCCC1 (configuration not stated)
active: Potency [2] 100 µM | Potency [3] 89.1 µM | Potency [4] 75.7 µM
inactive: Potency [11] | Potency [1] | Potency [5] | Potency [6]

Reference: PubChem BioAssay (NCATS)
